According to ChEMBL document CHEMBL1961873, “Compounds: GSK PKIS; Assays: Nanosyn kinase panel” (2012):

Experiments:
[1] = target: Tyrosine-protein kinase Fer (Homo sapiens) (UniProt P16591); conditions: at 1 µM
[2] = target: Tyrosine-protein kinase Fes/Fps (Homo sapiens) (UniProt P07332); conditions: at 0.1 µM
[3] = target: Tyrosine-protein kinase Fes/Fps (Homo sapiens) (UniProt P07332); conditions: at 1 µM
[4] = target: Fibroblast growth factor receptor 1 (Homo sapiens) (UniProt P11362); conditions: at 0.1 µM
[5] = target: Fibroblast growth factor receptor 1 (Homo sapiens) (UniProt P11362); conditions: at 1 µM
[6] = target: Fibroblast growth factor receptor 2 (Homo sapiens) (UniProt P21802); conditions: at 0.1 µM
[7] = target: Fibroblast growth factor receptor 2 (Homo sapiens) (UniProt P21802); conditions: at 1 µM
[8] = target: Fibroblast growth factor receptor 3 (Homo sapiens) (UniProt P22607); conditions: at 0.1 µM
[9] = target: Fibroblast growth factor receptor 3 (Homo sapiens) (UniProt P22607); conditions: at 1 µM
[10] = target: Fibroblast growth factor receptor 4 (Homo sapiens) (UniProt P22455); conditions: at 0.1 µM
[11] = target: Fibroblast growth factor receptor 4 (Homo sapiens) (UniProt P22455); conditions: at 1 µM
[12] = target: Tyrosine-protein kinase Fgr (Homo sapiens) (UniProt P09769); conditions: at 0.1 µM
[13] = target: Tyrosine-protein kinase Fgr (Homo sapiens) (UniProt P09769); conditions: at 1 µM
[14] = target: Vascular endothelial growth factor receptor 1 (Homo sapiens) (UniProt P17948); conditions: at 0.1 µM
[15] = target: Vascular endothelial growth factor receptor 1 (Homo sapiens) (UniProt P17948); conditions: at 1 µM
[16] = target: Receptor-type tyrosine-protein kinase FLT3 (Homo sapiens) (UniProt P36888); conditions: at 0.1 µM
[17] = target: Receptor-type tyrosine-protein kinase FLT3 (Homo sapiens) (UniProt P36888); conditions: at 1 µM
[18] = system: T1, Receptor-type tyrosine-protein kinase FLT3 (Homo sapiens), P36888 [D835Y]; conditions: at 0.1 µM
T1 sequence (whole entry): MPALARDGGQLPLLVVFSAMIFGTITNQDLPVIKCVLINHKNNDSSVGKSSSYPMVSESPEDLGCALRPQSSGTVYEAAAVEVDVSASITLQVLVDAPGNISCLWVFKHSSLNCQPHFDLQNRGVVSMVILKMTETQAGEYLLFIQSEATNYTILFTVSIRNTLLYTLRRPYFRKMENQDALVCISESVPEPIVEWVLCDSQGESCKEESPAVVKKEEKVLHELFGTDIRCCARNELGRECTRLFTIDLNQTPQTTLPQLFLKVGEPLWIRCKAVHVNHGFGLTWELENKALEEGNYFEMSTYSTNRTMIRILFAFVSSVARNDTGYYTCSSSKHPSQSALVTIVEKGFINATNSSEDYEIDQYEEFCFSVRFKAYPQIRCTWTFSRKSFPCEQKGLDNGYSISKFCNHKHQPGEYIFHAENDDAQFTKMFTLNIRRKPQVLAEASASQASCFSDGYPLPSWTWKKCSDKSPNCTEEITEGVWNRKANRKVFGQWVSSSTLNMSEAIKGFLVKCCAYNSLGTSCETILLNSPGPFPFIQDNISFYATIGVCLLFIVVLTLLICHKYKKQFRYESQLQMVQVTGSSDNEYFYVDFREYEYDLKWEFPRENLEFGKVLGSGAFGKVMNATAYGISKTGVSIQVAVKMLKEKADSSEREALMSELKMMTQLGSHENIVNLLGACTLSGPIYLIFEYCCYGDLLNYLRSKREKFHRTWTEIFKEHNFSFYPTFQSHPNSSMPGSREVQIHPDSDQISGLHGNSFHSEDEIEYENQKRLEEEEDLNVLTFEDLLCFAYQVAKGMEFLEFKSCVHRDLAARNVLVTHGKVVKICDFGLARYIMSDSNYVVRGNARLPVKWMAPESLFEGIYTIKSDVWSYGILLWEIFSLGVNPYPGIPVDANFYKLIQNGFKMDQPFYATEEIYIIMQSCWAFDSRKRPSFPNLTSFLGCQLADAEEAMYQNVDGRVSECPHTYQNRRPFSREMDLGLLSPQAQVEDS

[19] = target: Non-receptor tyrosine-protein kinase TYK2 (Homo sapiens) (UniProt P29597); conditions: at 1 µM;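 further: values are mean percent inhibition of TYK2 kinase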
[20] = target: T2, Tyrosine-protein kinase receptor TYRO3 (Homo sapiens) (UniProt Q06418); conditions: at 0.1 µM;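 further: reported percentages are averaged inhibition values of TYRO3 kinase activity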
T2 sequence (whole entry): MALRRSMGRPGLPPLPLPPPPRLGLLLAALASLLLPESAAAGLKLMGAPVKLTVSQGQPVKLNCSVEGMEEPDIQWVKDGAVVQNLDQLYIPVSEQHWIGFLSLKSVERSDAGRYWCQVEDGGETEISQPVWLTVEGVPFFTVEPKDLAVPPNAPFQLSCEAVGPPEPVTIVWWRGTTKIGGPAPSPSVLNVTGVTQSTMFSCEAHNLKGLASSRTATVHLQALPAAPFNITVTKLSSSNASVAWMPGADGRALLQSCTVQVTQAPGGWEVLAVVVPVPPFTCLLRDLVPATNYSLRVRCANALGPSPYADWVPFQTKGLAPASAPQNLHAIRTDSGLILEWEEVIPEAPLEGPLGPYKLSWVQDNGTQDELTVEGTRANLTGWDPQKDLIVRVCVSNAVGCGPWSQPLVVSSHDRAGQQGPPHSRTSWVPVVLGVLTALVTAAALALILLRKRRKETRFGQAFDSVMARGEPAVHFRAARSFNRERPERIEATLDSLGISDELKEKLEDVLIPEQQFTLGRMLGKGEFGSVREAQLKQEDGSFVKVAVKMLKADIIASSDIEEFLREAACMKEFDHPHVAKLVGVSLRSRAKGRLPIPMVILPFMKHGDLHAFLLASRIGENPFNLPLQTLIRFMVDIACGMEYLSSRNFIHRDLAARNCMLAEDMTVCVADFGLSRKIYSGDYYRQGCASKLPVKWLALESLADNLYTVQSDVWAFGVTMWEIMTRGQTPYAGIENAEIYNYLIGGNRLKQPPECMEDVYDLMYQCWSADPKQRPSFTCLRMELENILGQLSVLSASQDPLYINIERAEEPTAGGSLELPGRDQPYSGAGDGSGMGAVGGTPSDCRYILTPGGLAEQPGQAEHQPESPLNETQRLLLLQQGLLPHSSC

Chain of Tyrosine-protein kinase Fes/Fps (Homo sapiens) (P07332 whole entry): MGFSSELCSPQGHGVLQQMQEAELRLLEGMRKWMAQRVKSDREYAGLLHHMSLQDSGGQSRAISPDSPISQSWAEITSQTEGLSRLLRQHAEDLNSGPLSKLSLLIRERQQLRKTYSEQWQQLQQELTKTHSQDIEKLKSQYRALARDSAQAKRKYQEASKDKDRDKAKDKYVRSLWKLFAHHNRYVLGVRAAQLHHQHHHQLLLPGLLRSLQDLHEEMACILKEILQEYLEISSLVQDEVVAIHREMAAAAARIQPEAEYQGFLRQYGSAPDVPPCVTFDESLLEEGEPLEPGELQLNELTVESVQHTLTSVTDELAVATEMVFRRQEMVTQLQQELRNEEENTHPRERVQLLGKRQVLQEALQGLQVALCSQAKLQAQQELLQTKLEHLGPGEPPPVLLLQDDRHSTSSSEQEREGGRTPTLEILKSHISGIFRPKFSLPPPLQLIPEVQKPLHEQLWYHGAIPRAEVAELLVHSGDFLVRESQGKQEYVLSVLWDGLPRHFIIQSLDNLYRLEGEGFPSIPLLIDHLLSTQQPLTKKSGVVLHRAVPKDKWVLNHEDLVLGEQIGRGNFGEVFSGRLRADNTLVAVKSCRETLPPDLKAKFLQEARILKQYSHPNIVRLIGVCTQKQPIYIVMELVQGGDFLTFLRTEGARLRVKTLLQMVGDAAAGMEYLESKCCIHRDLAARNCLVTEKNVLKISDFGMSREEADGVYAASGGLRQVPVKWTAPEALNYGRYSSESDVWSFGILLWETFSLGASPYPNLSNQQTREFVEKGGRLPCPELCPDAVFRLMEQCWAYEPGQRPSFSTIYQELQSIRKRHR
Chain of Fibroblast growth factor receptor 1 (Homo sapiens) (P11362 22-822 limits assumed): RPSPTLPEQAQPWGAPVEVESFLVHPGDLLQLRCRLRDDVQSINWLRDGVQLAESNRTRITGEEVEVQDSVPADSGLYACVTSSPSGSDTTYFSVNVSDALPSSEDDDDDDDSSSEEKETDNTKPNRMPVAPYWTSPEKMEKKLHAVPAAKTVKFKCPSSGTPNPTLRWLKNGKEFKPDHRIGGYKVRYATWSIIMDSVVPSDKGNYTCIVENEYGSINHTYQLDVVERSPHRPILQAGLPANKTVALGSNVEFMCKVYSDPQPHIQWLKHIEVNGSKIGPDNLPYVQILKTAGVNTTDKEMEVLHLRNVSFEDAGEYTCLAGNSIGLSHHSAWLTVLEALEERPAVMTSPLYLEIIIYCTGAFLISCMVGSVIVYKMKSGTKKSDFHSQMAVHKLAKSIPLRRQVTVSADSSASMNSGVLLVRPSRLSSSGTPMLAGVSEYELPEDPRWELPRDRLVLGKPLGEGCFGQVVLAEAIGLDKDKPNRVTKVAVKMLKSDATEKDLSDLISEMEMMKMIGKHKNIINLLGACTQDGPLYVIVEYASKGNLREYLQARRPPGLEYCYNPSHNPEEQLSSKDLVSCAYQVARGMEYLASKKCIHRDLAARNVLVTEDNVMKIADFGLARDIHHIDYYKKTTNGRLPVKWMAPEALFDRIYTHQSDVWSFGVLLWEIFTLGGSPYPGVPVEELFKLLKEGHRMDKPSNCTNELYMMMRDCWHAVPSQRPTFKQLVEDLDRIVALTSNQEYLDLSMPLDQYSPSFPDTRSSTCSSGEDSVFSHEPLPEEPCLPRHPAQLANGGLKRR
Chain of Non-receptor tyrosine-protein kinase TYK2 (Homo sapiens) (P29597 whole entry): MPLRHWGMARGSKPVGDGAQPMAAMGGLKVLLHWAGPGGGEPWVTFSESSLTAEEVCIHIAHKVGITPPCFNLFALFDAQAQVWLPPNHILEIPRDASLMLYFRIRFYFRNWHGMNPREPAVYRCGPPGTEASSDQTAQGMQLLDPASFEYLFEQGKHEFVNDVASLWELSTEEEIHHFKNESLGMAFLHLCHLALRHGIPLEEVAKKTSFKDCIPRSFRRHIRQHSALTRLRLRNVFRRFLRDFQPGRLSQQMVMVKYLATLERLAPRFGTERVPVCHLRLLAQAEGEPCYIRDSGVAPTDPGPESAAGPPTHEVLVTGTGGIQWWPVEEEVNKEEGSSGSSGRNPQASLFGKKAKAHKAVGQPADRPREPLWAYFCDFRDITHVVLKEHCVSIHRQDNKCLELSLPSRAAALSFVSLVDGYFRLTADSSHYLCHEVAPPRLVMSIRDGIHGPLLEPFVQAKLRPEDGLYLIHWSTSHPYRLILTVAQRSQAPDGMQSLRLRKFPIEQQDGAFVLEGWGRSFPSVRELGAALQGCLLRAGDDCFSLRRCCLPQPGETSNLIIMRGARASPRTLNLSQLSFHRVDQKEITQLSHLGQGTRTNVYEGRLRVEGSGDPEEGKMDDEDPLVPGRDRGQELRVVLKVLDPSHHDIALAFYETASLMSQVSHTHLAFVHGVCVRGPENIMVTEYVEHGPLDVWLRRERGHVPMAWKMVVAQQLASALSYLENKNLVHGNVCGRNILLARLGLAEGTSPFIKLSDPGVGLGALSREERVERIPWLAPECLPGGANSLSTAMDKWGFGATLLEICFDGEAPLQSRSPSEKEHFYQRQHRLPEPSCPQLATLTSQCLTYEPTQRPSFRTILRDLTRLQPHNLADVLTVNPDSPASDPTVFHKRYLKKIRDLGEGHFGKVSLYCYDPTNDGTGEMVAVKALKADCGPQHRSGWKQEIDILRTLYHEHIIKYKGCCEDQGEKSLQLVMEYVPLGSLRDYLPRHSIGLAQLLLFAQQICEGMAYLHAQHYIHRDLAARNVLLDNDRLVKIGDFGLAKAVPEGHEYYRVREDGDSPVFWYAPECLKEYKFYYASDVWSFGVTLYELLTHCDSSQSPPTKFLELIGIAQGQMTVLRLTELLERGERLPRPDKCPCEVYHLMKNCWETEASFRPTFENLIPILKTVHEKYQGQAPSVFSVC
Chain of Tyrosine-protein kinase Fgr (Homo sapiens) (P09769 2-529 limits assumed): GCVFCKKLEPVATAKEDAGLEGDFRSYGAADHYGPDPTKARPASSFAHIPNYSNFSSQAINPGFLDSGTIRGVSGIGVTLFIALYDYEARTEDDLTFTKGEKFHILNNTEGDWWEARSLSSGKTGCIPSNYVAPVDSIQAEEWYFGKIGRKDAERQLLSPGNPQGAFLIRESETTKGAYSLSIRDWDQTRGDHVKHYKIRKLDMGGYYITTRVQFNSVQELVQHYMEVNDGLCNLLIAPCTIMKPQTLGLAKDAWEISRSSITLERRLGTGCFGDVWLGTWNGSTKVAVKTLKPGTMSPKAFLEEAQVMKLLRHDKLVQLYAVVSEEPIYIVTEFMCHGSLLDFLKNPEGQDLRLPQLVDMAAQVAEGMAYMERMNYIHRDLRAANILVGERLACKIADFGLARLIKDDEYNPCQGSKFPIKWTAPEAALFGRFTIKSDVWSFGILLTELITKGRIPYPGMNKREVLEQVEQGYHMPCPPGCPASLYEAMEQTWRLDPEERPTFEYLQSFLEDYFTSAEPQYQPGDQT
Chain of Fibroblast growth factor receptor 4 (Homo sapiens) (P22455 22-802 limits assumed): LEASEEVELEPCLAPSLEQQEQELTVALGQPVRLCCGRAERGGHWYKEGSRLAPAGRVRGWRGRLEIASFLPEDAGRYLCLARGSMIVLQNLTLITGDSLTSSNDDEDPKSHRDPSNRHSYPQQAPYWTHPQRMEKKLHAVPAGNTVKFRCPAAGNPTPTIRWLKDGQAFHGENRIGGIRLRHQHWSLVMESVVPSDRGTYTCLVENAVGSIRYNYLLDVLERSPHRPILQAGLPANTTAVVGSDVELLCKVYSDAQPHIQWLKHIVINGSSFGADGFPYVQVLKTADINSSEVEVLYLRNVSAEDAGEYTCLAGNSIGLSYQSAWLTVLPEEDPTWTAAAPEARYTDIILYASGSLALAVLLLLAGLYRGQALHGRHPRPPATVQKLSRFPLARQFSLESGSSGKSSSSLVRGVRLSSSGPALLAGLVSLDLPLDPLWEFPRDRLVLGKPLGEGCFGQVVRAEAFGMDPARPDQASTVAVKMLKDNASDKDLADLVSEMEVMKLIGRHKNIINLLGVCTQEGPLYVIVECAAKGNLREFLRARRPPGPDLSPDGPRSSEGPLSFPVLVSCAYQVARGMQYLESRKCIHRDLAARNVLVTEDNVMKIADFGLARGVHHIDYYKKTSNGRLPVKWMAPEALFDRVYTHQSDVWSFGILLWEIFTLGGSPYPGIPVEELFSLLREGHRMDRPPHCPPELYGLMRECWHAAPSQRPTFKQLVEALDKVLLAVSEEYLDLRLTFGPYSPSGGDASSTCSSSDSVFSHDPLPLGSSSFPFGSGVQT
Chain of Fibroblast growth factor receptor 3 (Homo sapiens) (P22607 23-806 limits assumed): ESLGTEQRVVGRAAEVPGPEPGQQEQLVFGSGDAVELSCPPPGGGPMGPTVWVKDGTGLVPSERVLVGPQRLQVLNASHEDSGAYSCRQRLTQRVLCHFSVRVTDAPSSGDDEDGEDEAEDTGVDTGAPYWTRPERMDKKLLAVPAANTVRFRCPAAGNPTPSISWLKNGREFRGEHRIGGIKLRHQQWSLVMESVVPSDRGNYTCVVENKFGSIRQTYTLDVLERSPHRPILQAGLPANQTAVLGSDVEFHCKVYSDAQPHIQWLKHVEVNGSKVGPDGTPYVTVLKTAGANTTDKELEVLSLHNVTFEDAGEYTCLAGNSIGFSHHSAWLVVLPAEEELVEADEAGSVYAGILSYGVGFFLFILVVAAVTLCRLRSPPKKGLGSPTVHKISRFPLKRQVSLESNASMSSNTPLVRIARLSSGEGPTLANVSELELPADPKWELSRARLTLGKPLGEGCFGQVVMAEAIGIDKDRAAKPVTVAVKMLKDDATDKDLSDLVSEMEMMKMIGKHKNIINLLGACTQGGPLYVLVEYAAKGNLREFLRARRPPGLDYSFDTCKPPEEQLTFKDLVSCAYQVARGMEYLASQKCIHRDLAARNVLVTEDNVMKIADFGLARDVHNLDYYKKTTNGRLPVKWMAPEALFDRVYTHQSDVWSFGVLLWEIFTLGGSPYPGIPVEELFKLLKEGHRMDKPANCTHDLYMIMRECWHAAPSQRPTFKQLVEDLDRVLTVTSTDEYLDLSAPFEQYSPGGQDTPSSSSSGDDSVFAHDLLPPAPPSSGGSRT

Row | SMILES | inhibition [1] [%] | inhibition [2] [%] | inhibition [3] [%] | inhibition [4] [%] | inhibition [5] [%] | inhibition [6] [%] | inhibition [7] [%] | inhibition [8] [%] | inhibition [9] [%] | inhibition [10] [%] | inhibition [11] [%] | inhibition [12] [%] | inhibition [13] [%] | inhibition [14] [%] | inhibition [15] [%] | inhibition [16] [%] | inhibition [17] [%] | inhibition [18] [%] | inhibition [19] [%] | inhibition [20] [%]
1 | CNC(=O)c1cncc(/C=C/c2c(C)cccc2C)c1 | 3.37 | -0.51 | -0.68 | -3.96 | -3.96 | -3.46 | -2.09 | -2.67 | -3.86 | -4.63 | -4.47 | 6.6 | 29.6 | 1.75 | 1.51 | -1.59 | 1.3 | 3.49 | 0.52 | 0.85
2 | FC(F)(F)c1cccc(Nc2nccc(-c3cnn4nc(-c5ccccc5)ccc34)n2)c1 | 4.03 | 1.27 | 2.38 | -1.25 | -0.07 | 1.56 | 3.34 | 1.31 | 2.97 | -0.29 | 1.26 | 2.98 | 8.69 | 2.04 | 1.17 | 1.84 | 18.2 | -4.32 | -5.81 | -0.57
3 | CN(C)c1ccc2c(c1)/C(=C/Nc1ccc(S(N)(=O)=O)cc1)C(=O)N2 | 8.18 | 0.6 | 0.4 | 3.54 | 15.3 | 5.56 | 31.6 | 7.1 | 29.6 | 1.99 | 3.82 | 2.49 | 16.7 | 1.02 | 12.6 | 3.53 | 17.7 | 0.41 | 17.2 | 3.54
4 | O=C(Nc1ccc(Oc2ccc3[nH]c(NC(=O)c4ccccc4)nc3c2)cc1)Nc1cc(C(F)(F)F)ccc1F | 7.9 | 2.28 | 2.49 | 2.35 | 6.8 | 2.19 | 18.8 | 7.91 | 6.31 | -0.39 | 0.83 | 9.57 | 7.53 | 5.53 | 39.3 | 6.63 | 53.4 | -0.18 | -0.97 | 2.33
5 | COc1ccc2cc(-c3c(-c4ccncc4)nc(-c4ccc(S(C)(=O)=O)cc4C)n3C)ccc2c1 | 6.59 | 3.14 | 3.35 | 2.35 | 6.54 | 3.92 | 6.16 | 4.02 | 6.07 | -7.02 | 2.96 | 3.77 | 4.62 | 0.91 | 2.09 | 1.65 | 1 | -1.54 | -1.13 | 2.19
6 | COc1cccc(/C=N/Nc2ncnc3c2cnn3-c2cccc(OC)c2)c1 | 3.78 | 3.43 | 3.25 | 4.2 | 2.4 | 5.34 | 6.12 | 4.59 | 5.11 | 2.44 | 0.32 | 1.37 | 8.08 | 3.79 | 0.71 | 0.18 | 4.83 | -0.05 | -1.11 | 3.49
7 | N#Cc1ccc(Oc2nccc(-c3c(-c4ccc(F)cc4)ncn3C3CCNCC3)n2)cc1 | 4.07 | 4.54 | 4.03 | -0.69 | 5.45 | 3.13 | 6.84 | 3.14 | 5.22 | 0.73 | -0.84 | 3.69 | 6.62 | -0.44 | -0.67 | -0.97 | 3.98 | -7.02 | -0.38 | 2.69
8 | O=C1NC(=O)C(c2cccc(Cl)c2)=C1Nc1ccc(Cl)c(C(=O)O)c1 | 2.51 | 2.13 | 2.52 | 3.46 | 16.2 | 8.43 | 20.6 | 6.79 | 24.8 | -1.89 | 1.23 | 5.15 | 1.19 | 2.61 | 7.03 | 3.91 | 0.25 | -6.52 | -1.23 | 1.77
9 | CN(C)CCOc1ccc(-c2cc(-c3ccc4c(c3)CCC4=NO)c(-c3ccncc3)o2)cc1 | -0.96 | 0.22 | -1.71 | -4.37 | -0.28 | -2.17 | -0.7 | -1.69 | -0.19 | 1.99 | -1.71 | 1.5 | 7.33 | -0.18 | -0.16 | -0.73 | -1.89 | -7.59 | 0.1 | -0.87
10 | COc1ccc(C2=C(N3CCc4ccccc43)C(=O)NC2=O)cc1 | 4.91 | 3.03 | 5.04 | 4.17 | 8.02 | 4.11 | 6.4 | 8.71 | 8.26 | 2.43 | 1.06 | 5.11 | 3.99 | 1.27 | 2.89 | 3.27 | 2.59 | 5.76 | -5.5 | 4.63
11 | COc1cc(C)c(N(C)C(=O)CN(C)C)cc1Nc1nc(Nc2cccc(F)c2C(N)=O)c2cc[nH]c2n1 | 23 | 5.04 | 10.7 | 0.07 | -3.58 | -2.28 | -2.01 | -0.36 | -2.8 | -3.66 | -2.22 | 0.53 | 2 | -0.09 | 1.09 | 1.42 | 2.03 | 0.68 | -1.64 | 1.86
12 | COc1ccc(-c2ccc3c(NC(=O)C4CC4)n[nH]c3n2)cc1 | 3.63 | 0.69 | 0.62 | -1.21 | 0.21 | 0.09 | 0.42 | 1.8 | 0.95 | -0.34 | 0.39 | 3.05 | 6.74 | -0.58 | 0.09 | 0.61 | 3.42 | -3.58 | -0.42 | 2.92
13 | O=C(Nc1n[nH]c2cc(-c3cc(F)ccc3F)ccc12)C1CC1 | 3.05 | 2.89 | 3.45 | 0.53 | 1.69 | 1.35 | 6.04 | 3.51 | 2.02 | -1.89 | 0.78 | 3.33 | 7.71 | 0.6 | 1.91 | 1.12 | 4.67 | -5.43 | -2.35 | 3.8
